About 83,000 compounds went through this panel and 20% of them were active in at least one assay; those are over-represented in the sample as a whole.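 The endpoint reported here, percent growth, reads 100 for growth as untreated, 0 for no net growth and -100 for all cells dead.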 Unmarked numbers belong to inactive results. Calls of active or inactive are those of the source. The calls were made as follows: active = growth percent below 10; inactive = the rest.

The test system of the assay is HL-60(TB) leukemia. The experiment in a line: NCI-60 one-dose screen, 48 h (100 = growth as untreated, 0 = no growth, -100 = all killed). Particulars: 10 µM unless noted.
In the case of `CC(C)(CCCN=C(N)Nc1ccc(Cl)cc1)c1ccc(F)cc1`, the growth is 93.4%.

As to `O=C(O)c1ccc(NC(=O)c2ccc(Nc3ccnc(C(F)(F)F)c3)cc2)cc1`, the growth is 97.4%.

`COc1ccc(/C=C/C(=O)c2cc3c(N)c(C(=O)Nc4ccccc4Cl)sc3nc2C)cc1`: the growth was 4.2% (active).

Consider `COc1cc(/C=N/Nc2ncnc3c2c(C)nn3-c2ccc(F)cc2)ccc1O`, for which the growth was 98.3%.

Regarding `COc1ccc2c(O)cc3c(c2c1)[C@H](CCl)CN3C(=O)c1cc2cc(NC(=O)CCN3CCOCC3)ccc2[se]1`, the growth was 66%.

On to `C[N+]1=C(/C=C/c2ccc(I)cc2)C(C)(C)c2ccccc21`, for which the growth was 39.4%.

As for `COc1cc(NCCC2CCCCN2)c2ncccc2c1OC` (stereo not given), the growth is 0.805% (active).

Regarding `CC(=O)N=c1ccc2nc3c(cc(N)c4ccccc43)oc-2c1`, the growth is -82.9% (active).

With `CCCCCCCCCCCCCCCCCCOc1ccccc1CC(=O)NCC[N+]1(C)CCCCC1`, the growth is 41.8%.

In the case of `Oc1ccccc1-c1nnc(COc2ccc(Cl)cc2Cl)o1`, the growth was 3.89% (active).

In the case of `Cc1cc(/C=C2\SC(=Nc3ccccc3)N(C3CCCC3)C2=O)c(C)n1-c1ccc(Cl)cc1`, the growth is -27.3% (active).

On to `COc1ccc(/C(C)=C(\c2ccc(Cl)cc2)c2ccc(OCCN3CCCCCC3)cc2)cc1`, for which the growth was 25.8%.

On to `COc1cccc(NC(=O)Nc2ccc(Nc3ncnc4sc5c(c34)CCN(C(=O)CCl)C5)cc2)c1`, for which the growth is 90%.

Take `Cn1c(COC(=O)NCCN2CCOCC2)nc2c(N3CCOCC3)nc(-c3ccccc3)nc21`: the growth was -52.8% (active).

Take `O=C(/C=C/c1ccc2c(c1)OCO2)c1c(O)c2ccccc2oc1=O`: the growth is 77.8%.

In the case of `CCOC(=O)Cn1c(=O)c2c(c3ccccc3n2C)n2nnc(-c3ccccc3)c12`, the growth is 109%.

For the compound `COc1ccc(C2C(C#N)=C(N)Oc3c2sc2c(Br)cccc32)cc1` (stereo not given), the growth was -9.13% (active).

For the compound `O=C1/C(=C/c2ccccc2[N+](=O)[O-])COc2ccc(O)cc21`, the growth was -8.06% (active).

`CNC(=O)c1c(NC(=O)c2ccc(C(C)(C)C)cc2)sc2c(CN(C)C)c(O)ccc12`: the growth is -33% (active).

Turning to `CCN(CC)CCNC(=O)c1ccc(-c2nc3ccc4[nH]ncc4c3c3c2CCCC3)cc1`, the growth was 67.9%.

As for `COc1cccc(/C=C/C(=O)c2c(C)nc3ccccc3c2/C=C/c2ccc(C)cc2)c1OC`, the growth is 36%.

As to `CC(C)[C@@H](C)/C=C/[C@@H](C)[C@H]1CCC2=C3C=CC4=CC(=O)CC[C@]4(C)[C@H]3CC[C@@]21C`, the growth was 93.9%.

Turning to `COc1ccc(C2=NN(C(C)=O)C(c3cn(Cc4ccc(Cl)cc4)c4ccccc34)C2)cc1` (stereo not given), the growth is 79.5%.

In the case of `c1cc(OCCN2CCCCC2)ccc1CNc1ccc2nc(CCC3CCCCC3)[nH]c2c1`, the growth was -31.6% (active).

With `CCOC(=O)c1c2c(n3ccc(NC(=O)CCN4CCCC4)cc13)C(=O)c1ncccc1C2=O`, the growth is -34.2% (active).

For the compound `CCOc1cc(\C=N/N=C(N)/C(N)=N\N=C/c2ccc(O)c(OCC)c2)ccc1O`, the growth is 121%.

Regarding `N#CCc1ccc([N+](=O)[O-])cc1`, the growth was 53.1%.

As for `O=C(Nc1ccc(-c2ccc3c(c2)NC(=O)/C3=C\c2ccc[nH]2)cc1)NC1CC1`, the growth was 98.3%.

For the compound `C=C1C(=O)O[C@H]2[C@H]1CC/C(Cn1cc(Cn3ccc4ccccc43)nn1)=C\CC[C@@]1(C)O[C@@H]21`, the growth was -48.5% (active).

As for `Oc1ccc(CCCCCCc2ccc(O)cc2)cc1`, the growth is 100%.

Regarding `COc1cc(C(=O)OCCCCCCCCCCC[P+](c2ccccc2)(c2ccccc2)c2ccccc2)ccc1O`, the growth was -56% (active).

Regarding `COc1cc(-c2ccc(N=Nc3c(O)c(C(=O)Nc4ccccc4OC)cc4ccccc34)c(OC)c2)ccc1N=Nc1c(O)c(C(=O)Nc2ccccc2OC)cc2ccccc12`, the growth is 79.2%.

For the compound `CSc1ccc2c3c(n(CCCn4ccnc4)c(=O)c2c1)-c1ccccc1C3=O`, the growth was 15.5%.

Regarding `O=C(Cn1c2ccccc2c2ccncc21)N/N=C\c1ccc2ccccc2c1`, the growth was 40.5%.

`O=C1C(c2c(O)[nH]c3ncccc23)=Nc2ccccc21`: the growth was 173%.

Take `COc1ccc(C(=O)/C=C/c2cn(Cc3ccc(Cl)cc3)c3ccccc23)cc1`: the growth was 47.2%.

As for `NC(N)=NC(N)=Nc1cc2ccccc2c2ccccc12`, the growth is 28.8%.

For `CO[C@@]12C=C[C@@]34CCC(=O)N3c3ccccc3[C@@H](O1)C4C2`, the growth was 96.9%.

On to `CCN1CCN(c2nc(C)cc(N(CCCNc3ccnc4cc(Cl)ccc34)Cc3ccc4c(c3)OCO4)n2)CC1`, for which the growth is -60.4% (active).

In the case of `CCCCCCCCCN1C(=O)/C(=c2\sc3n(c2=O)C2C(NN=3)N(CC)C(=O)N2CC)c2ccccc21` (stereo not given), the growth was 84.1%.
